Laboratory results taken from the supplement of paper PMC7695840.
Counter-ions that a name gives are not always drawn.

tested on: Staphylococcus aureus MW2 delta-mecA (mecA-); assay: normalized GFP fluorescence (growth of mecA- strain) (fraction of control range); higher = more growth of mecA- strain; details: compound concentration: 150 uM; cefoxitin: subinhibitory; fluorescent label: GFP
Method in brief: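 Fluorescence from DsRed (540/590) and GFP (485/520) was recorded after 20 h of static growth at 37 °C and 90% humidity. The wells held a 1:1 mix of pre-induced S. aureus MW2 cells, gene-bearing with DsRed and gene-deleted with GFP, in LB with a daily-set subinhibitory antibiotic dose, dispensed at 5 µL/well onto 150 μM compound (1.5% DMSO) in 1536-well plates, single replicate. Each channel was scaled per plate between single-strain control medians, excluding plates with high untreated ratios and rows with DsRed/GFP >10.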

Compound	normalized GFP fluorescence
CC1=C(/C=C/C(C)=C/C=C/C(C)=C/CO)C(C)(C)CCC1	0.232
O=C(Nc1cccc2c(=O)cc(-c3nnn[nH]3)oc12)c1ccc(OCCCCc2ccccc2)cc1 [Pranlukast]	0.0957
COCC1=C(C(=O)OC(C)OC(=O)OC(C)C)N2C(=O)[C@@H](NC(=O)/C(=N\OC)c3csc(N)n3)[C@H]2SC1 (some centres not stated)	0.00501
CCCS(=O)(=O)Nc1ccc(F)c(C(=O)c2c[nH]c3ncc(-c4ccc(Cl)cc4)cc23)c1F [Vemurafenib (PLX4032)]	0.416
CCC(C)(C)c1ccc(CC(C)CN2C[C@@H](C)O[C@@H](C)C2)cc1 (some centres not stated)	0.099
CO[C@H]1C[C@@H]2CC[C@@H](C)[C@@](O)(O2)C(=O)C(=O)N2CCCC[C@H]2C(=O)O[C@H]([C@H](C)C[C@@H]2CC[C@@H](O)[C@H](OC)C2)CC(=O)[C@H](C)/C=C(\C)[C@@H](O)[C@@H](OC)C(=O)[C@H](C)C[C@H](C)/C=C/C=C/C=C/1C [Rapamycin (Sirolimus)]	0.00415
CCC(=O)NCC[C@@H]1CCc2ccc3c(c21)CCO3	0.8
COc1cccc2c1C(=O)c1c(O)c3c(c(O)c1C2=O)C[C@@](O)(C(C)=O)C[C@@H]3O[C@H]1C[C@H](N)[C@H](O)[C@H](C)O1	-0.00425
CN(C)[C@@H]1C(O)=C(C(N)=O)C(=O)[C@@]2(O)C(O)=C3C(=O)c4c(O)cccc4[C@@](C)(O)[C@H]3[C@H](O)[C@@H]12 [Oxytetracycline dihydrate]	0.0661
C[C@H](CS)C(=O)N1CCC[C@H]1C(=O)O	0.232
CC(C)Cc1ccc([C@H](C)C(=O)O)cc1	0.21
CO/N=C(\C(=O)N[C@@H]1C(=O)N2C(C(=O)OC(C)OC(C)=O)=C(COC(N)=O)CS[C@H]12)c1ccco1 (some centres not stated)	0.0118
Nc1ccn([C@@H]2O[C@H](CO)[C@@H](O)[C@@H]2O)c(=O)n1	0.00362
CCCCCOC(=O)Nc1nc(=O)n([C@@H]2O[C@H](C)[C@@H](O)[C@H]2O)cc1F [Capecitabine (Xeloda)]	0.0511
CN(Cc1ccc(C(C)(C)C)cc1)Cc1cccc2ccccc12 [Butenafine HCl]	0.11
Cc1c(C(=O)NN2CCCCC2)nn(-c2ccc(Cl)cc2Cl)c1-c1ccc(Cl)cc1	0.177

Compound	normalized GFP fluorescence
CCC1=C(C)CN(C(=O)NCCc2ccc(S(=O)(=O)NC(=O)N[C@H]3CC[C@H](C)CC3)cc2)C1=O	0.0961
CCOc1cc(CC(=O)N[C@@H](CC(C)C)c2ccccc2N2CCCCC2)ccc1C(=O)O	-0.00461
COc1cccc2c1C(=O)c1c(O)c3c(c(O)c1C2=O)C[C@@](O)(C(=O)CO)C[C@@H]3O[C@H]1C[C@H](N)[C@H](O)[C@H](C)O1 [Doxorubicin (Adriamycin)]	-0.0343
NC(=O)c1cc[n+](CC2=C(C(=O)O)N3C(=O)[C@@H](NC(=O)[C@@H](c4ccccc4)S(=O)(=O)[O-])[C@H]3SC2)cc1	0.172
CO[C@H]1C[C@@H]2CC[C@@H](C)[C@@](O)(O2)C(=O)C(=O)N2CCCC[C@H]2C(=O)O[C@H]([C@H](C)C[C@@H]2CC[C@@H](O)[C@H](OC)C2)CC(=O)[C@H](C)/C=C(\C)[C@@H](O)[C@@H](OC)C(=O)[C@H](C)C[C@H](C)/C=C/C=C/C=C/1C	0.0214
C[C@@H]1O[C@@H]1P(=O)(O)O	0.142
CC(=O)Oc1ccccc1C(=O)O [Aspirin (Acetylsalicylic acid)]	0.393
Cn1c(=O)c2c(ncn2CC2OCCO2)n(C)c1=O	0.29
Fc1ccc(C(c2ccc(F)cc2)N2CCN(C/C=C/c3ccccc3)CC2)cc1	0.0954
CC(=O)CCCCn1c(=O)c2c(ncn2C)n(C)c1=O	0.276
Cc1cc(/C=C/c2ccc3cc(N(C)C)ccc3[n+]2C)c(C)n1-c1ccccc1	-0.0128
CC1=C(C(=O)O)N2C(=O)[C@@H](NC(=O)[C@H](N)C3=CCC=CC3)[C@H]2SC1	0.00153
COC(=O)[C@H](c1ccccc1Cl)N1CCc2sccc2C1	0.0333
CN(C)C/C=C/C(=O)Nc1cc2c(Nc3ccc(F)c(Cl)c3)ncnc2cc1O[C@H]1CCOC1 [Afatinib (BIBW2992)]	-0.00507
COc1cccc2c1C(=O)c1c(O)c3c(c(O)c1C2=O)C[C@@](O)(C(=O)CO)C[C@@H]3O[C@H]1C[C@H](N)[C@@H](O)[C@H](C)O1	-0.00778
O=C(CCCN1CC=C(n2c(=O)[nH]c3ccccc32)CC1)c1ccc(F)cc1	0.664
